Most compounds without a hit are left out; they make up all but 18% or so of the library.
GCN5L2 inh – qHTS Assay for Inhibitors of GCN5L2. hit rate 0.21% among 390,000. Potency, µM (titrated, usually from 58.9 µM), inactives show at the highest dose activity change, negative = inhibition, most hits filed as inhibitors. AID 504327, 2011. GCN5L2 HAT assay, ThioGlo1 CoA-SH fluorescence
Target sequence (Q92830 whole entry, looked up): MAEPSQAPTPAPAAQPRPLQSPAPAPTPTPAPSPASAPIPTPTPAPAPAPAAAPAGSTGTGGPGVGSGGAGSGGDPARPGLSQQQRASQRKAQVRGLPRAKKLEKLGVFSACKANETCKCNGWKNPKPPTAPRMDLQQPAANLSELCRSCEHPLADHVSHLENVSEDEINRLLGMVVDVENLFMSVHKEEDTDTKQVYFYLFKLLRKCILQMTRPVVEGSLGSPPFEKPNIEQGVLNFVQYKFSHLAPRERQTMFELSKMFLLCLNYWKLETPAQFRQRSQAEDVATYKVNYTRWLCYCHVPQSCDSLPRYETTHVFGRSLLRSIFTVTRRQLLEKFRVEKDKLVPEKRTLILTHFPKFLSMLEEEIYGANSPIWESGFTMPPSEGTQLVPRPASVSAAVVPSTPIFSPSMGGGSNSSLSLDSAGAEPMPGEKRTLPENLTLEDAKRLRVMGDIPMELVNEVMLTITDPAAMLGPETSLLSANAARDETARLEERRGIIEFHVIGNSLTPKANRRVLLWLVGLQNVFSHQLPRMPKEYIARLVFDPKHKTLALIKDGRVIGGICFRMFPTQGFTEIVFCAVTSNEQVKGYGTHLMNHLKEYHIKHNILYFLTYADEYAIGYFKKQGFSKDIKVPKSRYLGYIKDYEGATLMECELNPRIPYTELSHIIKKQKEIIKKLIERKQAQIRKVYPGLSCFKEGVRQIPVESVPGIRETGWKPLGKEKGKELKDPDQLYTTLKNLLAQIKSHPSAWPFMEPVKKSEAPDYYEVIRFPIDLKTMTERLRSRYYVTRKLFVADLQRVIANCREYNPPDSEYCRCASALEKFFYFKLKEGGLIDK
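Fluorescence readout, Ex340nm/Em540nm: ThioGlo1 (50uM final) reacts with free CoA thiol released as 20nM GCN5L2 acetylates H3(1-25) peptide (75uM) using acetyl-CoA (70uM). Compound and enzyme sat 15 min beforehand; 20 min room-temperature reaction.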
TDP1 inh – qHTS Assay for Inhibitors of Tyrosyl-DNA Phosphodiesterase (TDP1) | recombinant TDP1, AlphaScreen DNA substrate cleavage | hit rate 0.28% among 350,000 | Tyrosyl-DNA phosphodiesterase 1 (Homo sapiens), Q9NUW8 | Potency, µM (top dose mostly 130 µM), for the others: at the highest dose activity change, negative = inhibition, hits mostly inhibitors; further: nearly all actives have a fitted effect of over 40% in size
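Recombinant human Tdp1 (E. coli-expressed, 1 nM final) preincubated with compounds 15 min at room temperature, then 5'-biotin/3'-phosphotyrosine-FITC DNA substrate (15 nM final) added for 5 min. AlphaScreen beads (10 ug/ml final) added 10 min; cleavage lowers signal.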
TDP1 cell noCPT – qHTS for Inhibitors of human tyrosyl-DNA phosphodiesterase 1 (TDP1): qHTS in cells in absence of CPT; DT40 Tdp1-/- hTDP1 cells, no CPT, ATP luminescence, 48 h; Potency, µM (series often up to 46.2 µM), without a hit: top-dose activity change, negative = growth inhibition, usual class: inhibitors; hit rate 15% among 420,000; further: nearly all actives have a fitted effect of over 55% in size
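Growth kinetics read by CellTiter-Glo luminescence after ≥48 hr at 37 °C. Cells: DT40 Tdp1-/- stably carrying human TDP1, 400 per well, compound exposure in the absence of CPT (DMSO vehicle).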
DT40 TDP1 CPT – qHTS for Inhibitors of human tyrosyl-DNA phosphodiesterase 1 (TDP1): qHTS in cells in presence of CPT; chicken DT40 Tdp1-/-;hTDP1 cells + 20 nM CPT, ATP luminescence, 48 h; Potency, µM (top dose mostly 46.2 µM), without a hit: top-dose activity change, negative = growth inhibition, actives largely listed as inhibitors; hit rate 12% among 420,000; AID 686979, 2013; further: nearly all actives have a fitted effect of over 55% in size
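Chicken DT40 Tdp1-/- cells stably complemented with human TDP1 were seeded at 400 cells/well in medium containing 20 nM camptothecin, exposed to pin-transferred compounds, and grown at 37 °C for at least 48 hr. Viability was read as ATP luminescence.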
PLK1 PBD block – qHTS for Inhibitors of PLK1-PDB (polo-like kinase 1 - polo-box domain): Primary Screen; Serine/threonine-protein kinase PLK1 (Homo sapiens), P53350; Plk1 PBD binding of FITC phosphopeptide, fluorescence polarization; hit rate 2.8% among 360,000; Potency, µM, for inactives: max response, negative = inhibition, usual class: inhibitors; further: series mostly up to about 57 µM; nearly all actives have a fitted effect of over 65% in size
VDR inhibitor – Inhibitors of the vitamin D receptor (VDR): qHTS; Vitamin D3 receptor (Homo sapiens), P11473; Potency, µM, without a hit: max response, negative = inhibition, most hits filed as inhibitors; hit rate 0.93% among 400,000; VDR-SRC2-3 peptide fluorescence polarization, 2 h
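After 23 nl compound addition and a short centrifugation, plates sat for 2 hours at ambient temperature; polarization of fluorescence then indicated loss of VDR binding to peptide SRC2-3.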
The depositor's hits bear a star; ? = inconclusive; / = not tested or not shown; [ ] = dose if it differs, or a comment. The call rests on the fitted dose curve; in most records, active means well fitted curve in the direction sought with a large enough effect; inconclusive means small, poorly fitted or top-dose-only effect, or another doubt; inactive means no such curve, though single readings can be large; an effect the other way counts as inactive or inconclusive. On the % scale 0 is the no-effect control and ±100 the full control effect; potency means the concentration at half of the fitted maximal effect.

SMILES | GCN5L2 inh | TDP1 inh | TDP1 cell noCPT | DT40 TDP1 CPT | PLK1 PBD block | VDR inhibitor
CCc1cc(-c2nnn(CCC3COCCO3)c2CC)ccc1-c1cn(Cc2ccccc2)nn1 (centres undefined) | / | / | 20.6µM* | 16.4µM* | 2.9% | /
COc1ccc(C2=Nc3ccccc3N(C(=O)Cc3cc(OC)cc(OC)c3)C2C(=O)NC(C)(C)C)cc1 (centres undefined) | / | / | -85.3% | 18.4µM* | -11.3% | /
Nc1nc2ccc(Cl)cc2cc1C(=O)NC1CC1 | / | / | -15.5% | -8.9% | 0.6% | /
CC(=O)NC1=C(Nc2ccc(N(C)C)cc2)C(=O)c2ccccc2C1=O | -0.2% | 9.0% | ? | 13µM* | -10.4% | 50.1µM*
OCCC1CN(Cc2cccn2-c2cccnc2)CCN1C1CCCC1 (centres undefined) | -3.0% | 3.6% | 14.3% | 4.0% | -0.3% | 7.6%
CN(C(=S)Nc1ccc(SC(F)F)cc1)C(c1ccccc1)c1ccccc1 | -10.1% | / | ? | ? | 1.5% | 1.6%
Cc1ccc(C)c(OCC(O)CN2C(C)CCCC2C)c1 (centres undefined) | 3.8% | 3.1% | ? | 23.1µM* | 11.9µM* | -12.4%
CC1CCc2c(sc(NC(=O)CCc3nc4ccccc4c(=O)[nH]3)c2C#N)C1 (centres undefined) | -4.2% | -9.8% | 18.4µM* | 16.4µM* | -13.2% | -17.5%
CCCCN1CCC[C@H]1CNC(=O)c1cc(C#N)c2ccccc2c1OC | -17.1% | 7.5% | / | / | / | 4.6%
Cc1cc(C)nc(SCC(=O)Nc2sc3c(c2C#N)CCC(C)C3)n1 (centres undefined) | / | / | 14.6µM* | 20.6µM* | -7.0% | 6.0%
O=C(COC(=O)c1ccccc1O)NC12CC3CC(CC(C3)C1)C2 | -5.0% | -1.9% | 18.4µM* | 11.6µM* | -11.6% | -21.0%
Oc1ccccc1-c1cc(-c2ccco2)[nH]n1 | 2.3% | 5.6% | -25.5% | -10.9% | -3.1% | -19.2%
CN(C)CCNc1ncnc2c1sc1nc(N3CCOCC3)c3c(c12)CC(C)(C)SC3 | ? | 5.2% | 20.6µM* | ? | -6.0% | -10.6%
Cc1ccccc1NC(=O)c1ccc2c(c1)c(C)c(C)n2Cc1ccccc1 | -4.3% | 7.9% | 4.11µM* | 7.31µM* | / | 10.3%
COc1cc(C(=O)NCC(c2ccco2)S(=O)(=O)c2ccccc2)cc(OC)c1OC (centres undefined) | -7.3% | 0.0% | ? | ? | / | 9.9%
COc1cccc(C(=O)OCC(=O)NCCC2=CCCCC2)c1 | 2.8% | -1.3% | -10.2% | -15.9% | 2.3% | -11.7%
Cc1ccc(-n2nc(C)c3c(C)cc(=O)n(CC(=O)NC(C)c4ccccc4)c32)cc1 (centres undefined) | -9.0% | -0.6% | -10.9% | -13.9% | / | -2.7%
Cc1ccccc1Oc1cc(NC(=O)Cn2cnc([N+](=O)[O-])c2)cc([N+](=O)[O-])c1 | -4.7% | 3.5% | ? | 16.4µM* | -2.2% | 1.4%
Cc1ccc(CNC(=O)CCCCCn2c(=O)c3sccc3n(CC(=O)Nc3ccc(C)c(F)c3)c2=O)cc1 | 2.5% | 3.6% | ? | -4.5% | / | 16.0%
CC1(C)OC(=O)C2=C(C[C@@H](C3CCCCC3)O[C@H]2c2ccc(Cl)cc2)O1 | / | / | ? | ? | -7.5% | /
COC(=O)[C@@H](Cc1ccccc1)NC(=O)Cn1cnc2c(SC)nc(N)nc21 | 0.5% | 0.1% | -11.5% | -5.0% | -20.4% | -12.2%
CC(=O)[C@@]1(O)[C@H](C)CC2C3CC=C4CC(OP(=O)(O)O)CC[C@]4(C)C3CC[C@@]21C (some centres undefined) | 2.0% | / | ? | -27.1% | -5.2% | -8.8%
COc1cc(CNC(=O)c2cc(-c3cc(F)ccc3OCC3CCCO3)n[nH]2)cc(OC)c1 (centres undefined) | / | / | 20.6µM* | ? | -4.0% | /
COc1ccc(C2CC(c3ccc4ccccc4c3)=NN2C(=O)CN2C(=O)CCC2=O)cc1 (centres undefined) | -4.2% | 5.3% | 23.1µM* | 25.9µM* | -9.8% | 9.3%
Clc1cccc(-c2ccc(CNCCSc3nnnn3-c3ccccc3)o2)c1 | -14.0% | 4.7% | ? | ? | / | 5.3%
SMILES | GCN5L2 inh | TDP1 inh | TDP1 cell noCPT | DT40 TDP1 CPT | PLK1 PBD block | VDR inhibitor
CCCCCCNC(=O)CC(c1ccccc1)c1cc(Br)ccc1O (centres undefined) | -12.5% | 5.1%[56.1 µM] | 25.9µM* | ? | -0.9% | -8.9%
CNC(=O)c1sccc1SCc1c(Cl)cccc1Cl | 0.0% | 0.0% | ? | ? | -7.8% | -17.8%
Cc1csc(NC(=O)C2(C)CCN2C(=O)C(C)C)c1C#N (centres undefined) | / | / | 8.2µM* | 8.2µM* | 0.0% | /
C=CCN=C1S/C(=C\c2ccc(N(C)C)cc2)C(=O)N1CC=C | -15.6% | 6.8% | ? | ? | 11.2% | 13.4%
Cc1ccc(CNCc2cn[nH]c2-c2ccc(C)cc2)cc1 | / | 0.8% | 12.6µM* | 7.94µM* | / | -26.8%
COc1ccc(C2=Nc3ccccc3N(C(=O)c3ccc(C(F)(F)F)cc3)C2C(=O)NCc2ccccc2)cc1 (centres undefined) | / | / | ? | ? | -12.6% | /
Clc1ccc(-c2nn3c(-c4ccncc4)nnc3s2)c(Cl)c1 | 1.1% | 2.1% | / | / | / | /
Cc1ccc(-c2c[n+](CC(=O)OCc3ccccc3)c3n2CCC3)cc1 | -3.4% | 5.6% | -26.9% | -16.7% | -2.7% | -3.1%
Cc1cccnc1NC(=O)CCc1nnc2ccc(NCc3ccco3)nn12 | -7.4% | / | -1.5% | ? | -8.6% | 6.9%
CCc1cc2c(CN(C)Cc3ccccc3F)cc(=O)oc2cc1O | -15.7% | 5.1% | 14.6µM* | ? | -3.0% | -5.3%
CCOC(=O)c1c(NC(=O)CSc2nnc(CNc3ccc(F)cc3)o2)sc(C(C)=O)c1C | -20.2% | 5.7% | ? | -14.1% | -13.8% | 5.5%
Cc1ccc(C(c2nnnn2C2CCCCC2)N(C)C2CCCCC2)cc1 (centres undefined) | -1.9% | 0.0% | 23.1µM* | 23.1µM* | -1.6% | 3.5%
CCN(CC)CCC(c1ccc(N(C)C)cc1)c1c(OC)cc(OC)c2c(C)cc(=O)oc12 (centres undefined) | / | 18.5% | / | / | / | -3.4%
COc1ccc(NC(=O)C2Cc3c(-c4cccc(C(N)=O)c4)ccnc3O2)cn1 (centres undefined) | / | / | 11.6µM* | 10.3µM* | -1.1% | /
